Most compounds without a hit are left out; they make up all but 0.93% or so of the library.
RPL19A TOR yeast: yeast TOR pathway RPL19A-GFP modulation | S. cerevisiae RPL19A-GFP strain, flow cytometry, 3 h; stronger effect = lower value | percent response vs DMSO, % at 10 µM | 330,000 compounds, 0.3% hits;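 active = percent response vs DMSO below 50%; inconclusive = fewer than 70 events counted for the yeast strain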;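 also: median channel GFP fluorescence of the barcoded RPL19A-GFP strain; ratio of sample median GFP to plate DMSO average so 100% = DMSO; lower means less RPL19A-GFP as with rapamycin TOR inhibition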
AGP1 TOR yeast: alters AGP1-GFP fluorescence in TOR pathway yeast screen. S. cerevisiae AGP1-GFP multiplex flow cytometry, 3 h; GFP as percent of DMSO wells. GFP response vs DMSO, % at 10 µM. 320,000 compounds, 0.02% hits;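 active = GFP response relative to DMSO above a set limit, near screen average plus 3 SD, cut at about 150% in these data; inconclusive = fewer than 70 cells counted for the yeast strain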;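 also: median GFP channel fluorescence of the gated AGP1 strain per well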
MEP2 TOR yeast: yeast TOR pathway MEP2-GFP modulation. GFP response vs DMSO, % at 10 µM. 330,000 compounds, 0.51% hits. S. cerevisiae MEP2-GFP strain, flow cytometry GFP, 3 h; 100% = DMSO control level. AID 2016;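 active = GFP response versus DMSO above a set limit, roughly screen mean plus 3 SD, cut at about 180% in these data; inconclusive = fewer than 70 cells counted for a yeast strain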;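 also: median GFP fluorescence of the barcode-gated MEP2-GFP cells per well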
CIT2 TOR yeast: yeast TOR pathway CIT2-GFP modulation; S. cerevisiae CIT2-GFP strain, flow cytometry, 3 h; 100 means same as DMSO wells; GFP response vs DMSO, % at 10 µM; 320,000 compounds, 0.065% hits; AID 2029;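 active = GFP response relative to DMSO above a set limit, near the screen mean plus 3 SD, cut at about 150% in these data; inconclusive = Fewer than 70 cells measured for a yeast strain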;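 also: ratio of well median GFP fluorescence to mean of DMSO wells on the plate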
LAP4 TOR yeast: alters LAP4-GFP fluorescence in TOR pathway yeast screen; S. cerevisiae LAP4-GFP multiplex, flow cytometry GFP, 3 h; median GFP as percent of DMSO wells; GFP response vs DMSO, % at 10 µM; 320,000 compounds, 0.34% hits;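 active = GFP response vs DMSO above a set limit, about the screen mean plus 3 SD, cut at about 150% in these data; inconclusive = under 70 cell events counted for the yeast strain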
* marks the source's active call; other numbers are inactive results; ? = inconclusive; . = not tested or not shown; [ ] = another dose, or the depositor's remark.

SMILES | RPL19A TOR yeast | AGP1 TOR yeast | MEP2 TOR yeast | CIT2 TOR yeast | LAP4 TOR yeast
COc1cccc(NC(=O)c2ccc3c(c2)CCCC3)c1 | 77 | 84 | 77 | 57 | 174*
COc1cc2c(C(=O)N3CCN(C4CCCCC4)CC3)cn(CC(C)C)c(=O)c2cc1OC | 49*[may fluoresce violet] | 23 | 201*[may fluoresce violet] | ? | 93
CN1CCSc2ccc(C(=O)NCc3ccccc3F)cc21 | 100 | 91 | 106 | 90 | 121
Cc1cc(Nc2ccccc2)nc(NCc2ccccc2)n1 | 102 | 98 | 107 | 112 | 92
O=C(O)c1ccc(-c2ccc(Cl)cc2Cl)o1 | 81 | 69 | 93 | 76 | 98
Cc1cccn2c(=O)c3cc(C(=O)NC4CCCC4)c(=N)n(CC4CCCO4)c3nc12 (stereo not drawn) | 57 | 85 | 549*[may fluoresce violet] | ? | 93
Cc1ccccc1OCc1nnc(SCCN2CCCC2)n1-c1ccccc1 | 30*[may fluoresce violet] | ? | 103 | ? | 168*[may fluoresce violet]
O=c1cc(N2CCCCC2)[nH]c(=O)n1C1CCCCC1 | 102 | 98 | 101 | 93 | 104
C=C(C)[C@H]1CC=C(C)/C(=N/NC(=O)CNc2ccccc2OC)C1 | 31*[may fluoresce violet] | ? | 223*[may fluoresce violet] | ? | 119
COc1ccc(N(CC(=O)N2CCC(C(N)=O)CC2)S(=O)(=O)c2ccccc2)cc1 | 42*[may fluoresce violet] | ? | 375*[may fluoresce violet] | ? | 74
NS(=O)(=O)c1ccc(CCNc2ccc(C(F)(F)F)cn2)cc1 | 32*[may fluoresce violet] | ? | 354*[may fluoresce violet] | ? | ?
Cc1ccc(NC(=O)CSC2=C(C#N)C(c3ccco3)CC(=O)N2)cc1 (stereo not drawn) | 98 | 100 | 183*[may fluoresce violet] | ? | 98
Cc1ccc(-n2c(=O)c(C#N)cc3c(=O)n4cccc(C)c4nc32)cc1 | 42*[may fluoresce violet] | 22 | 150 | ? | 83
CC(=O)Nc1ccc(S(=O)(=O)N2CCCCC2c2cccnc2)cc1 (stereo not drawn) | 92 | 90 | 93 | 73 | 84
Cc1cccn2c(=O)c3cc(C#N)c(=NC(=O)c4ccco4)n(Cc4ccco4)c3nc12 | 80 | 19 | 135 | ? | 104
O=S(=O)(c1ccc(N2CCC(c3ccc(Cl)cc3)=N2)cc1)N(CCO)CCO | 55 | 18 | 230*[may fluoresce violet] | ? | 91
O=S(=O)(c1ccc(NC(=S)N/N=C/c2cccc(Oc3ccccc3)c2)cc1)N1CCOCC1 | 113 | 111 | 165 | 170* | 127
O=C(CCS(=O)(=O)c1ccc(Br)s1)NC1CCCCCC1 | 61 | 23 | 448*[may fluoresce violet] | ? | 74
CN(CC(=O)Nc1cccc(F)c1)C(=O)c1ccccc1OCCOc1ccccc1 | 100 | 103 | 96 | 96 | 102
N#Cc1c(NCCCO)nc(-c2ccco2)c2c1CCCC2 | 93 | 17 | 243*[may fluoresce violet] | ? | 103
NC(=O)c1ccc(NC(=O)CSC(=O)c2ccccc2)cc1 | 92 | 94 | 90 | 84 | 92
CCOc1ccc(NC2=NCC(=O)N2CCc2ccccc2)cc1 | 85 | 100 | 104 | 92 | 99
Cc1ccsc1/C=c1\sc2ncnn2c1=O | 100 | 81 | 98 | 104 | 109
CCCCN1CCN=C1N(C)C | 96 | 103 | 105 | 101 | 92
COc1ccc(N2CCN(C(=O)CCc3nnc4ccc(N5CCCC5)nn34)CC2)cc1 | 69 | 70 | 190* | 127 | 104
SMILES | RPL19A TOR yeast | AGP1 TOR yeast | MEP2 TOR yeast | CIT2 TOR yeast | LAP4 TOR yeast
CCCSc1sc(C(=O)OC)c(-c2cccs2)c1C#N | 106 | 112 | 97 | 103 | 104
Cc1csc(Nc2ccccc2C(F)(F)F)n1 | . | 24 | 230* | 102 | 103
Cc1oc(-c2ccccc2F)nc1CN1CCC(C(=O)NC2CCCc3ccccc32)CC1 (stereo not drawn) | 94 | 95 | 94 | 92 | 95
NS(=O)(=O)c1ccc(NC(=O)CN2C(=O)CCC2=O)cc1 | 46*[may fluoresce violet] | 25 | 812*[may fluoresce violet] | ? | 86
CCS(=O)(=O)c1nc(S(=O)(=O)c2ccc(C)cc2)c(N2CC(C)CC(C)C2)s1 (stereo not drawn) | 106 | 108 | 111 | 103 | 107
Cc1onc(-c2ccccc2)c1C(=O)OCC(=O)NCc1ccc(F)cc1 | 98 | 105 | 104 | 92 | 114
